According to ChEMBL document CHEMBL1157539, “Thousands of chemical starting points for antimalarial lead identification” (Nature, 2010):
In all, about 13,000 compounds were measured (“IFI”: median about 4, highest 2% from about 17 on). Many of the other results were omitted from the sample, so the highest values are more common in it than they were.

Assay: GSK_TCMDC: Inhibition Frequency Index (IFI). The number of non-kinase HTS assays where a compound showed > 50 % inhibition, expressed as a percentage of the number of such assays in which the compound was tested
Assay type: functional

First: CCCCN(C(=O)c1ccccc1C)c1nnc(-c2ccccc2C)s1
Second: CCOC(=O)c1nc(-c2cccnc2)[nH]c1NC(=S)NCc1ccccc1
The IFI of the first is lower: 2.56% for the first, 3.15% for the second.

Going from `Cc1ccc2nc(C)n(C3CCN(C(=O)Cc4ccc(F)c(F)c4)CC3)c2c1` to `O=C(/C=C/c1ccc(Cl)c(Cl)c1)N1CCN(C(=O)Nc2ccc(F)c(Cl)c2)CC1`, the IFI rises from 0% to 15.2%.

Compared with `O=C(N[C@H]1CCN(Cc2ccc(OCCN3CCNCC3)c(Br)c2)C1)c1ccc(Cl)c(Cl)c1`, `O=C(Cc1ccc(-c2ccccc2)cc1)N[C@H]1CCN(Cc2ccc(OCCCN3CCCCC3)cc2)C1` is higher in IFI: 6.9% for the first, 7.53% for the second.

First: C[C@H](Cc1ccc(OCCNC[C@H](O)c2cccc(Cl)c2)cc1)NC[C@H](O)c1ccc(Cl)c(Cl)c1
Second: C[C@H](Cc1ccc(OCCCCCOc2ccc(C[C@@H](C)NC[C@H](O)c3cccc(Cl)c3)cc2)cc1)NC[C@H](O)c1cccc(Cl)c1
The IFI of the first is lower: 11.4% for the first, 20.9% for the second.

Going from `CC(NCCc1cccc(Cl)c1)C(O)c1ccc(OCCCCCCOc2ccc(C(O)C(C)NCCc3cccc(Cl)c3)cc2)cc1` (configuration not stated) to `C[C@H](Cc1ccc(OCCCCCCOc2ccc(C[C@@H](C)NC[C@H](O)c3cccc(Cl)c3)cc2)cc1)NC[C@H](O)c1cccc(Cl)c1`, the IFI rises from 13% to 16.9%.

Compared with `COc1ccc(CC(Cc2ccc(OC)cc2)NCC(O)c2cccc(Cl)c2)cc1` (configuration not stated), `C[C@H](Cc1ccc(OCCCCCCOc2ccc(C[C@@H](C)N[C@H](C)c3ccccc3)cc2)cc1)NC[C@H](O)c1cccc(Cl)c1` is higher in IFI: 4.86% for the first, 19.6% for the second.

First: CC(CCCC(=O)Nc1ccc(CC(C)NCCc2cccc(Cl)c2)cc1)NCCc1cccc(Cl)c1 (configuration not stated)
Second: CC(CCCCC(=O)Nc1ccc(CC(C)NCCc2cccc(Cl)c2)cc1)NCCc1cccc(Cl)c1 (configuration not stated)
The IFI of the first is higher: 11.9% for the first, 4.29% for the second.

Compared with `CC(Cc1ccc(NC(=O)COc2ccc(CC(C)NCCc3cccc(Cl)c3)cc2)cc1)NCCc1cccc(Cl)c1` (configuration not stated), `CC(Cc1ccc(COc2ccc(CC(CO)NCCc3cccc(Cl)c3)cc2)cc1)NCCc1cccc(Cl)c1` (configuration not stated) is lower in IFI: 32.4% for the first, 16.6% for the second.

Going from `C[C@H](Cc1ccc(OCCCCCCOc2ccc(C[C@@H](C)NC(=O)[C@H](O)c3cccc(Cl)c3)cc2)cc1)NC[C@H](O)c1cccc(Cl)c1` to `C[C@H](Cc1ccc(OCCCCCCCOc2ccc(C[C@@H](C)NC[C@H](O)c3cccc(Cl)c3)cc2)cc1)NC[C@H](O)c1cccc(Cl)c1`, the IFI rises from 11.3% to 22.1%.

Compared with `NC(=O)c1cccc(C(=O)Nc2ccc(-c3cccc(-c4nc5cc(F)ccc5[nH]4)c3)cc2)c1`, `Cc1cccc2nc(-c3cccc(-c4ccc(NC(=O)Nc5cccc(C#N)c5)cc4)c3)[nH]c12` is higher in IFI: 1.74% for the first, 5% for the second.

Compared with `Cc1cccc2nc(-c3cccc(-c4ccc(NC(=O)C(C)CN(C)C)cc4)c3)[nH]c12` (configuration not stated), `Cc1cccc2nc(-c3cccc(-c4cccc(NC(=O)Cc5c[nH]cn5)c4)c3)[nH]c12` is lower in IFI: 5.45% for the first, 4.63% for the second.

First: C=C(C)CSc1nc2c(c(=O)n1CCc1ccccc1)C1(CCCC1)Cc1ccccc1-2
Second: CN1CCCC(CN2CCN(Cc3cccc(-c4cccc(-c5nc6ccccc6[nH]5)c4)c3)CC2)C1 (configuration not stated)
The IFI of the first is lower: 0% for the first, 7.04% for the second.

Compared with `O=C(CCc1c[nH]cn1)Nc1ccc(-c2ccc(-c3nc4ccccc4[nH]3)cc2)cc1`, `COc1ccc(CNCc2cccc(-c3ccc(-c4nc5ccccc5[nH]4)s3)c2)cc1` is higher in IFI: 3.51% for the first, 7.69% for the second.

First: CCNc1cc(C(=O)N[C@@H](Cc2ccccc2)[C@H](O)CNC(C)Cc2cccc(Cl)c2)cc(N2CCCCS2(=O)=O)c1 (some centres not stated)
Second: CC(C)c1cn2c3c(cc(C(=O)N[C@@H](Cc4ccccc4)[C@H](O)CNC4CCCCC4)cc13)N(C)S(=O)(=O)CC2
The IFI of the first is higher: 4.9% for the first, 2.94% for the second.

Compared with `COc1ccc2c(NN=Cc3ccc(N(C)C)cc3)ccnc2c1`, `COc1ccc2nc(C)cc(N/N=C/c3cccc([N+](=O)[O-])c3)c2c1` is lower in IFI: 5.8% for the first, 1.42% for the second.

First: O=C(NCC1CCN(CCN2CCC(c3cn(CCO)c4ccccc34)CC2)CC1)c1ccc(-c2ccc(C(F)(F)F)cc2)cc1
Second: CC(C)N1CCC(N(Cc2ccc(-c3ccc(C(F)(F)F)cc3)cc2)C(=O)Cn2c(CCc3cccc(F)c3F)nc(=O)c3cccnc32)CC1
The IFI of the first is lower: 10% for the first, 16.1% for the second.

First: COc1ccc(O)c(-c2sc(N=C(N)N)nc2-c2ccccc2)c1
Second: COc1ccc2nc(C)cc(NCc3cccc4ccccc34)c2c1
The IFI of the first is higher: 8.09% for the first, 1.46% for the second.

Going from `Fc1cccc(C=NN=c2cc[nH]c3ccc(C(F)(F)F)cc23)c1` to `Cc1cc(=NN=Cc2ccc(Cl)cc2)c2cccc(C)c2[nH]1`, the IFI rises from 0% to 1.45%.

First: N=C(NCCc1c[nH]c2ccccc12)NCc1ccccc1Cl
Second: CCCCNCc1cc(Cl)c2ccccc2c1O
The IFI of the first is lower: 4.32% for the first, 6.77% for the second.

First: NOCCCCOc1ccc(Cl)cc1
Second: CN(C)CCCOc1ccc(CCNCc2cccc(Oc3ccc(Cl)cc3)c2)cc1
The IFI of the first is lower: 0% for the first, 7.97% for the second.

Going from `CC(Cc1ccc(OCCCCOc2ccccc2)cc1)NCCc1ccc(Oc2ccccc2)cc1` (configuration not stated) to `CN(C)Cc1ccc(-c2cccc(Nc3nccc(NCC(O)c4ccccc4)n3)c2)cc1` (configuration not stated), the IFI falls from 18.2% to 11.2%.

Going from `CCOc1ccc(CNCCCCCCNCc2ccc(OCC)c3ccccc23)c2ccccc12` to `COc1ccc(CNCCCCCCNCc2ccc(OC)c3ccccc23)c2ccccc12`, the IFI falls from 15.4% to 8.21%.

Compared with `COc1cc(CNCCCCCCNCc2cc(OC)cc3ccccc23)c2ccccc2c1`, `COc1c(CNCCCCCCNCc2cc(Cl)c3ccccc3c2OC)cc(Cl)c2ccccc12` is higher in IFI: 10.1% for the first, 19.4% for the second.

Going from `COc1ccc(CCNCCCCCCNCCc2ccc(OC)c(OC)c2Cl)c(Cl)c1OC` to `COc1ccc(CCNCCCCCCNCCc2ccc(Cl)c3ccccc23)cc1OC`, the IFI rises from 2.94% to 9.42%.

Going from `COc1cc(CNCCCCCCNCc2cc(OC)c3ccccc3c2OC)c(OC)c2ccccc12` to `COc1cc(CNCCCCCCNCc2cc(OC)c(OC)c3ccccc23)c2ccccc2c1OC`, the IFI falls from 17.3% to 7.41%.

First: CCOc1cc(OCC)c2ccccc2c1CNCCCCCCNCc1c(OCC)cc(OCC)c2ccccc12
Second: CCOc1cc(CNCCCCCCNCc2cc(OCC)c(OCC)c3ccccc23)c2ccccc2c1OCC
The IFI of the first is lower: 16% for the first, 18.8% for the second.

Going from `COc1c(CCNCCCCNCCc2cc(Cl)c3ccccc3c2OC)cc(Cl)c2ccccc12` to `Cc1cc(F)ccc1Nc1nc(N(C)c2ccccc2)c2cc(OCCCN(C)C)ccc2n1`, the IFI falls from 19% to 10.8%.

Going from `COc1cccc(-c2csc(C(=O)NCC3CCN(Cc4ccc(C(C)C)cc4)C3)c2)c1` (configuration not stated) to `COc1ccc(-c2cccc(NC(=O)c3cccc(Cl)c3)c2)cc1CN1CCNCC1`, the IFI falls from 8% to 6.93%.

Compared with `CCN(CC)CCN(Cc1ccc(-c2ccc(C(F)(F)F)cc2)cc1)C(=O)Cn1c(CCc2c(F)cccc2F)nc(=O)c2ccccc21`, `CN(C)Cc1cccc(-c2ccc(Nc3nccc(NCC(O)c4ccccc4)n3)cc2)c1` (configuration not stated) is higher in IFI: 11.7% for the first, 17.2% for the second.

First: CN1CCN(S(=O)(=O)c2cccc(Nc3nccc(N(C)c4ccc5c(c4)nc(NC(=O)c4cccs4)n5C)n3)c2)CC1
Second: O=S(=O)(c1ccccc1)n1ccc2cc(Nc3ncnc4cc(C#C[C@H]5CCCN5)sc34)ccc21
The IFI of the first is lower: 2.26% for the first, 8.57% for the second.

Compared with `C#CCNCc1ccc(-c2ccc(-c3nc4cc(C(F)(F)F)ccc4[nH]3)s2)cc1`, `Cc1ccc(Nc2nccc(NCC(O)c3cccc(C(F)(F)F)c3)n2)cc1` (configuration not stated) is higher in IFI: 8.82% for the first, 17.9% for the second.

Going from `Cc1nn(CC(C)C)c2sc(C(=O)Nc3nc(-c4ccccn4)cs3)cc12` to `N=C(NCc1ccc(O)cc1)Nc1nc(-c2ccc(OCCCn3ccnc3)cc2)cs1`, the IFI falls from 10% to 6.47%.

Compared with `COc1ccc2nccc([C@@H](O)CN3CCC(NCCOc4ccc(F)cc4F)CC3)c2c1`, `COc1cccc(C(O)CNc2ccnc(Nc3ccc(Cl)cc3)n2)c1` (configuration not stated) is higher in IFI: 1.59% for the first, 19.8% for the second.

Compared with `COc1ccc(N(c2nc(-c3cc(Cl)ccc3Cl)cs2)C2CCNC2)cc1` (configuration not stated), `Cc1cc(F)ccc1N(c1nc(-c2cc(Cl)ccc2Cl)cs1)C1CCNC1` (configuration not stated) is higher in IFI: 20% for the first, 21.4% for the second.

First: Cc1cc(-c2cc(Cl)ccc2Cl)no1
Second: CNCCCNCc1ccc(-c2ccc(F)c(Cl)c2)o1
The IFI of the first is lower: 0% for the first, 2.78% for the second.

Compared with `Clc1cc(Br)ccc1-c1ccc(CNCC2CCNCC2)o1`, `CN(C)CCCNCc1ccc(-c2ccc(F)c(Cl)c2)o1` is lower in IFI: 26.3% for the first, 6.94% for the second.

Compared with `O=C(/C=C/c1ccc(Cl)c(Cl)c1)N1CCN(C(=O)Nc2ccc(C(F)(F)F)cc2)CC1`, `O=C(/C=C/c1ccc(Cl)c(Cl)c1)N1CCN(C(=O)Nc2cccc(C(F)(F)F)c2)CC1` is higher in IFI: 22.1% for the first, 24.2% for the second.

First: O=C(/C=C/c1ccc(Cl)c(Cl)c1)NCCCCCCN1CCN(C(=O)Nc2ccc(C(F)(F)F)cc2)CC1
Second: O=C(/C=C/c1ccc(Cl)c(Cl)c1)NCCCCCCN1CCCN(C(=O)Nc2cccc(C(F)(F)F)c2)CC1
The IFI of the first is lower: 7.03% for the first, 8.26% for the second.

Going from `O=C(/C=C/c1ccc(Cl)c(Cl)c1)NCCCCCN1CCCN(C(=O)Nc2cccc(C(F)(F)F)c2)CC1` to `O=C(Nc1cccc(C(F)(F)F)c1)c1ccc(S(=O)(=O)NCC2CCCN(CC3CCCCC3)C2)cc1` (configuration not stated), the IFI falls from 8.61% to 5.1%.

Going from `C=C[C@]1(C)C[C@@H](OC(=O)CNC[C@@H](O)CN2C[C@H](c3ccnc4ccc(OC)nc34)OC2=O)[C@@]2(C)[C@@H]3C(=O)CC[C@@]3(CC[C@@H]2C)[C@@H](C)[C@@H]1O` to `Cc1ccc(Nc2nccc(NCC(O)c3cccc(C)c3)n2)cc1` (configuration not stated), the IFI rises from 1.56% to 18.4%.

Compared with `COc1ccc(Nc2nccc(NCC(O)c3cccc(C(F)(F)F)c3)n2)cc1` (configuration not stated), `OC(CNc1ccnc(Nc2ccc(Cl)cc2)n1)c1cccc(C(F)(F)F)c1` (configuration not stated) is higher in IFI: 15.3% for the first, 16.3% for the second.

First: Cc1ccc(Nc2nccc(NCC(O)c3cccc(F)c3)n2)cc1 (configuration not stated)
Second: Cc1ccc(Nc2nccc(NCC(O)c3ccc(C(F)(F)F)cc3)n2)cc1 (configuration not stated)
The IFI of the first is higher: 9.71% for the first, 9.18% for the second.

Compared with `CN(C)CC(=O)Nc1ccc(Nc2nccc(NCC(O)c3ccccc3)n2)cc1` (configuration not stated), `OC(CNc1ccnc(Nc2ccccc2)n1)c1cccc(C(F)(F)F)c1` (configuration not stated) is higher in IFI: 2.94% for the first, 12.2% for the second.

With `Cc1cccc(Nc2nccc(NCC(O)c3cccc(C(F)(F)F)c3)n2)c1` (configuration not stated) the IFI was 14.3%.
